Measurements published in PubChem BioAssay AID1851 (National Center for Advancing Translational Sciences (NCATS), 2009).
Values joined by “and” are separate entries in the source; they are usually repeats but may differ in a detail not shown here. Equal entries are not always repeated. Among all 16,000 compounds or so, about 2,600 (16%) were called active. Roughly 20% stayed inconclusive and do not appear here. Calls follow the shape of the dose curve; as a rule, active = well fitted curve in the direction sought with a large enough effect; inconclusive = small, poorly fitted or top-dose-only effect, or effect the other way; inactive = no such curve, though single readings can be large or run the other way. The list is a sample of the results. The source holds several records for some structures; these can differ, active in one and inactive in another.

Biological target: Cytochrome P450 2D6 (Homo sapiens) (UniProt P10635)
Assay: Cytochrome panel assay with activity outcomes
Conditions: recombinant CYP, pro-luciferin dealkylation, luminescence, p450-cyp2d6; series mostly up to 57.1 µM; activity, negative = inhibition: at the top concentration
% is scaled to controls: 0 for no effect and ±100 for the full control effect.

Sequence of Cytochrome P450 2D6 (Homo sapiens) (P10635 whole entry, looked up): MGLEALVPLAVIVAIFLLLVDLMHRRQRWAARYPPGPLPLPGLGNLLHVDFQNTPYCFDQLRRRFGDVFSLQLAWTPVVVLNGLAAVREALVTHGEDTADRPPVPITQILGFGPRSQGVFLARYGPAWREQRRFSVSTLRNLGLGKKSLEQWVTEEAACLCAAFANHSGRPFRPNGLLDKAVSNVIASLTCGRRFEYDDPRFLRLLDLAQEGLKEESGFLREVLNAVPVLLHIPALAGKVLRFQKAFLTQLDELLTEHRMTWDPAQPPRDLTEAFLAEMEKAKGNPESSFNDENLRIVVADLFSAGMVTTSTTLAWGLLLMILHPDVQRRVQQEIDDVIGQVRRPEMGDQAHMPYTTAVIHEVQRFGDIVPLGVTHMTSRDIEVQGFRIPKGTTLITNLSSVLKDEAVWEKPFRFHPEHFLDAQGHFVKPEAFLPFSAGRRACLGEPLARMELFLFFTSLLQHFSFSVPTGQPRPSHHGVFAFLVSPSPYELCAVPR

SMILES | activity, negative = inhibition | AC50
CC(C)C[C@H](NC(=O)N1CCCCCC1)C(=O)N[C@H](Cc1cn(C)c2ccccc12)C(=O)N[C@H](Cc1ccccn1)C(=O)O | -13.8% (inactive) | –
O=C1[C@H]2[C@H]3[C@H](O)[C@H](O)C/C(=N/OC[C@@H](O)COCc4ccco4)[C@H]3CC[C@@H]2C(=O)N1C1CCCCC1 | 2.44% [at 11.4 µM] (inactive) | –
Cc1cc(C(=O)C(=O)NC(C)C)c(C)n1-c1ccc([N+](=O)[O-])cc1 | 18.9% (inactive) | –
CCOC(=O)C1CCCN(C(=O)c2cc3nc(-c4ccc5c(c4)OCO5)cc(C(F)(F)F)n3n2)C1 (stereo not drawn) | -22.8% (inactive) | –
CCCn1c(C)nc2c(c1=O)c1nc3ccccc3nc1n2CCC1=CCCCC1 | -23.2% (inactive) | –
O=C(N/N=C/C1CCCCC1)c1ccccn1 | – | inactive
N#C[C@@H](N=Nc1ccccc1C(=O)O)C(N)=O | -0.182% [at 11.4 µM] (inactive) | –
COc1cccc(-c2[nH]nc3c2C(c2ccc(C)o2)C(C#N)=C(N)O3)c1 (stereo not drawn) | -18.8% (inactive) | –
CCOC(=O)c1c(NC(=O)c2c(Br)cnn2C)c(C#N)nn1-c1ccccc1 | – | inactive
CC(C)n1c(N2CCN(C(=O)Nc3ccccc3)CC2)nc2ccccc21 | -28.3% (inactive) | –
CC(C)(C)c1cc(Br)c(O)c(CN(Cc2cc(C(C)(C)C)cc(Br)c2O)C2CCCCC2)c1 | – | 0.2 µM (active)
CS(=O)(=O)N(Cc1cc2ccccc2[nH]c1=O)C1CCCCC1 | -8.47% (inactive) | –
CS(=O)(=O)c1cnc2c(-c3ccc(F)cc3)cnn2c1N | 0.896% (inactive) | –
OC(CNCc1ccc(F)cc1)(c1ccc(F)cc1)c1ccc(F)cc1 | – | 0.794 µM (active)
CCCC[C@H](CC)CN=C(N)NC(N)=NCCCCCCN=C(N)NC(N)=NC[C@@H](CC)CCCC | – | 3.16 µM (active)
COCCCn1c(=S)[nH]c2ncccc2c1=O | -7.67% (inactive) | –
COC(=O)COc1cccc(NC(=O)c2ccc(C)cc2)c1 | -15.9% (inactive) | –
CC1=NS(=O)(=O)c2cc(Cl)ccc2N1 | – | inactive and 7.94 µM (active)
Nc1ccccc1Oc1ncc(C(F)(F)F)cc1Cl | -15.3% (inactive) | –
COc1ccccc1CNS(=O)(=O)c1ccc2[nH]cc(C(=O)O)c(=O)c2c1 | 11.4% (inactive) | –
CCOc1ccc(OCC)c(-c2c(=O)n(OCc3ccccc3C(=O)OC)c3ccccc3[n+]2[O-])c1 | 15.3% (inactive) | –
Cc1n[nH]c(C)c1S(=O)(=O)N1CCC(C(=O)O)CC1 | 9.86% (inactive) | –
COc1ccc(NC(=O)CSc2nnc(C3CC3)n2N)cc1 | -7.25% (inactive) | –
O=C1CCCN1CC(CN1CCOCC1)Sc1nnnn1-c1ccccc1 (stereo not drawn) | -23.8% (inactive) | –
CC(C)(C)CC(=O)NC(=S)N1CCCCCC1 | 6.83% (inactive) | –

SMILES | activity, negative = inhibition | AC50
Cc1cc(N(CN2CCCC2=O)C(=O)c2ccc(F)cc2)no1 | 4.83% (inactive) | –
O=C(O)c1nnsc1COCc1ccccc1 | 7.15% [at 11.4 µM] (inactive) | –
COc1ccc(-c2cc(C(F)(F)F)n3ncc(C(=O)NCC4CCCO4)c3n2)cc1OC (stereo not drawn) | 3.76% (inactive) | –
O=C(OCc1nc2ccccc2[nH]1)C12CC3CC(CC(C3)C1)C2 | – | 15.8 µM (active)
CCn1c(SCc2ccc(C#N)cc2)nnc1-c1ccc(S(=O)(=O)N2CCCCC2)cc1 | 7.38% (inactive) | –
COCCn1c(=O)c(-c2ccc(Cl)cc2)nc2cncnc21 | -16.2% (inactive) | –
CCNc1ncc2nc(-c3ccc(F)cc3)c(=O)n(-c3ccccc3)c2n1 | – | 0.1 µM (active)
C=CCNCCCCOc1c(Cl)cc(C)cc1Br | – | 0.178 µM (active)
CN[C@H](CC(=O)O)C(=O)O | 5.67% (inactive) | –
CC(C)Nc1cc(C(F)(F)F)nc(-c2ccccn2)n1 | 14.4% (inactive) | –
CCOC(=O)C(C)Sc1nnc(CNC(=O)c2ccc(OC)cc2)n1C1CCCCC1 (stereo not drawn) | -5.97% (inactive) | –
N[C@H](CCCC(=O)O)C(=O)O | 2.55% (inactive) | –
COc1ccc2oc(-c3ccc(C)c(NC(=O)c4ccc(N5CCOCC5)c([N+](=O)[O-])c4)c3)nc2c1 | -9.69% (inactive) | –
COc1ccc(C2C(C(=O)N3CCOCC3)c3ccccc3C(=O)N2c2ccc(OC)cc2)cc1 (stereo not drawn) | -7.47% (inactive) | –
CNc1ccnc(-c2c(C)noc2C)n1 | -3.6% (inactive) | –
Cn1c(=O)[nH]c(=O)c2c1nc(NCCCO)n2CCCc1ccccc1 | -3.72% (inactive) | –
CN(C)CCn1c(CO)nc2c1c(=O)n(C)c(=O)n2C | -1.53% [at 11.4 µM] (inactive) | –
COc1ccc(Nc2nnc(-c3ccc(N4CCOCC4)c([N+](=O)[O-])c3)c3ccccc23)cc1 | -21.6% (inactive) | –
COc1cccc(Nc2ncc3nc(-c4cccs4)c(=O)n(-c4ccccc4)c3n2)c1 | 4.06% (inactive) | –
COc1ccc(C(=O)N2CCC3(CCN(C)CC3)CC2)cc1 | -0.103% (inactive) | –
COc1cccc(C(=O)N(C)c2nnc(-c3ccncc3)s2)c1 | – | 2 µM (active)
Cc1ccccc1OCC(=O)Nc1sc(C(=O)Nc2cccc(C)c2C)c(C)c1C#N | 24.8% (inactive) | –
CCc1cc2c(=O)c(-c3nc4ccccc4n3C)c(C)oc2c(CN(CC)CC)c1O | -3.61% (inactive) | –
CCc1cc2c(=O)c(-c3nc4ccccc4[nH]3)coc2cc1OC(=O)N1CCOCC1 | -17.4% (inactive) | –
N#CCCn1c(=O)c(-c2cccs2)nc2cnc(OCc3ccccc3)nc21 | -4.83% (inactive) | –

SMILES | activity, negative = inhibition | AC50
CCOc1cc(/C=C2\CCC/C(=C\c3cc(Cl)c(O)c(OCC)c3)C2=O)cc(Cl)c1O | -20.4% (inactive) | –
Cc1nn(Cc2ccc(Cl)cc2Cl)c(C)c1NC(=O)c1sc2ccccc2c1Cl | -13% (inactive) | –
Cc1[nH]nc(Nc2ccccc2)c1[N+](=O)[O-] | – | 10 µM (active)
COc1cccc([C@H](O)Cn2cc(-c3ccc(CON=C(C)C)cc3)nn2)c1 | 4% [at 11.4 µM] (inactive) | –
O=S1(=O)C=C(SCc2cccc(Cl)c2)Nc2ccccc21 | – | 12.6 µM (active)
CCCOc1cccc(-c2cc(-c3n[nH]c(=S)n3CC)c3ccccc3n2)c1 | – | 6.31 µM (active)
CC(C)C(NC(=O)OCc1ccccc1)C(=O)O (stereo not drawn) | 23.6% (inactive) | –
CC(C)c1ccc(CN(C(=O)C2COc3ccccc3O2)C2CCS(=O)(=O)C2)cc1 (stereo not drawn) | – | 14.1 µM (active)
c1ccc(-c2c3ccccc3nc3[nH]c4ccccc4c23)cc1 | -3.6% (inactive) | –
C[C@@]1(C(=O)O)CCC[C@@H]1C(=O)O | 9.41% [at 11.4 µM] (inactive) | –
O=C(C[N+]1(c2ccccc2)CCOCC1)c1ccccc1 | -6.92% [at 11.4 µM] (inactive) | –
Cc1cc(C)c(C)c(S(=O)(=O)ON2C(=O)c3ccccc3C2=O)c1C | -29.2% (inactive) | –
COc1ccc(C(=O)c2ccc(OC)c(OC)c2)cc1OC | -16.3% (inactive) | –
O=C1c2ccccc2N[C@H](c2cc(Cl)cc(Cl)c2O)N1CCc1ccccn1 | 15% [at 11.4 µM] (inactive) | –
C=CCn1c(=O)c2c(nc(Br)n2Cc2ccccc2Cl)n(C)c1=O | -6.43% (inactive) | –
CCCSc1nnc2n(N)c(=O)c3ccccc3n12 | -7.37% (inactive) | –
Cc1ccc(-c2cc(-c3nnc(SCC(=O)NC(C)C(C)C)n3N)c3ccccc3n2)cc1 (stereo not drawn) | -4.49% (inactive) | –
CN(C)Cc1ccccc1-c1cc(Nc2ccccc2)ncn1 | – | 12.6 µM (active)
C[C@H]1CCCC=CC2C[C@H](OC(=O)CN(C)C)C[C@@H]2[C@@H](O)/C=C\C(=O)O1 (stereo partly drawn) | 9.34% [at 11.4 µM] (inactive) | –
Cc1cc(=O)oc(C)c1C(=O)N1CCCCC1 | 15.6% (inactive) | –
CCOC(=O)c1[nH]c2cc3c(cc2c1NC(=O)CN1CCC2(CC1)OCCO2)OCO3 | 3.18% (inactive) | –
C[C@@H](O)[C@H]1C(=O)N2C(C(=O)O)=C(S[C@@H]3CN[C@H](C(=O)N(C)C)C3)[C@H](C)[C@H]12 | 4.97% [at 25.6 µM] (inactive) | –
O=S(=O)(c1cccc2c(I)cccc12)N1CCCNCC1 | – | 10 µM (active)
CC(=O)NCc1c(Cl)cccc1-n1cccc1 | -25.8% (inactive) | –
COCC(=O)N1CCC2(CC1)CCN(c1ncccn1)CC2 | -7.26% (inactive) | –

SMILES | activity, negative = inhibition | AC50
CO[C@@H]1/C=C\CC(=O)N[C@@H](C)C(=O)OC[C@@H](OC)[C@H](C)CCCC(=O)OC[C@H]1C | 17% [at 11.4 µM] (inactive) | –
COc1ncc2nc(-c3cccs3)c(=O)n(CCC#N)c2n1 | -8.94% (inactive) | –
CN(C)Cc1ccccc1-c1nc(NCc2cccs2)c2ccccc2n1 | – | 20 µM (active)
CCc1ncc(CO)n1Cc1cccc2ccccc12 | -6.66% [at 11.4 µM] (inactive) | –
COC(=O)c1c(-c2ccc3ccccc3c2)csc1NC(=O)Cc1ccc(OC)c(OC)c1 | 9.92% (inactive) | –
NC(=O)C1(NC(=O)[C@@H]2CC3(CC(c4cccc(NC(=O)c5cc([N+](=O)[O-])cc([N+](=O)[O-])c5)c4)=NO3)CN2C(=O)c2ccccc2)CC1 (stereo partly drawn) | – | 15.8 µM (active)
O=S(=O)(O)CCCc1cccc2ccccc12 | 7.84% [at 11.4 µM] (inactive) | –
O=C(c1cccc(F)c1)N1CCC2(CC1)CN(c1ccncc1)C2 | -4.06% (inactive) | –
Cc1c(OC(=O)c2ccc([N+](=O)[O-])cc2)c2c(c[n+]1C)COC(C)(C)OC2 | 8.33% (inactive) | –
Cc1cccc(OCC(=O)N/N=C\C=C\c2ccc3c(c2)OCO3)c1C | -10.2% (inactive) | –
COC(=O)C/C=C\[C@H](C)[C@@H](OC)c1ccccc1Br | 12.6% [at 11.4 µM] (inactive) | –
COc1ccc(S(N)(=O)=O)cc1C(=O)NCCCN1CCN(c2cccc(Cl)c2)CC1 | -25.8% (inactive) | –
Cn1c(COc2nnc(-c3ccc(Cl)cc3)c3ccccc23)nc2ccccc21 | -36.4% (inactive) | –
C[C@@H](CN1c2ccccc2Sc2ccccc21)N(C)C | – | 2 µM (active) and 316 nM (active)
CN1CCN(c2ncc3nc(-c4cc(F)cc(F)c4)c(=O)n(C)c3n2)CC1 | 3.01% (inactive) | –
COc1ccc(C(=O)NNC(=O)Cc2ccc(-c3ccccc3)cc2)cc1OC | -6.09% (inactive) | –
CC(=O)N1CCC2(CCCN(c3ccccn3)C2)CC1 | -12.1% (inactive) | –
Cc1ccc(C)c(NC(=O)Cn2c([N+](=O)[O-])cnc2C)c1 | -13.2% (inactive) | –
CCOC(=O)c1c(NC(=S)Nc2ccccc2)sc2c1CCN(CCc1ccccc1)C2 | – | 0.0708 µM (active)
CC(C)(C)n1nc2c(c1NC(=O)c1ccc(S(=O)(=O)N3CCCCC3)cc1)CS(=O)C2 (stereo not drawn) | -11.7% (inactive) | –
COc1ccccc1/C=N/NC(=O)CC(=O)Nc1ccc(Cl)c(Cl)c1 | – | 28.2 µM (active)
CN1CC[C@H](CN2c3ccccc3Sc3ccccc32)C1 | – | 0.126 µM (active)
CC(C)CO/N=C1/C[C@@H](O)[C@@H](O)[C@@H]2[C@@H]3C(=O)N([C@@H](C)c4ccccc4)C(=O)[C@H]3CC[C@@H]12 | 17.4% [at 11.4 µM] (inactive) | –
